aSyn UTR act: Activators working through SNCA 5'UTR binding (MLPCN); AID 1814; alpha-synuclein 5'UTR reporter, activators screen; activity score, % (tested at 7.5 µM), hits read low; 300,000 tested, 7.1% active; in the data active means activity score below about -60%
Active calls of the source: *. The list is a sample of the results.

SMILES	aSyn UTR act
Cc1cc(Br)ccc1OCc1nc(-c2cccnc2)no1	-114*
O=[N+]([O-])c1ccc(/C=C/c2ccc3cccc([N+](=O)[O-])c3n2)cc1	-92*
CC1CCC(NC(=O)CNC(=O)c2cccs2)CC1 (stereo not drawn)	-88*
COc1ccc(-c2cc(=Nc3c(C)n(C)n(-c4ccccc4)c3=O)c3ccccc3o2)cc1	-270*
Cc1c(C(=O)O)cccc1-c1ccc(/C=N/Nc2ccc(Br)cc2)o1	-145*
COc1ccccc1Nc1nc(N)nc(-c2cc3ccccc3o2)n1	-62*
Cc1ccc(-c2noc(CCCc3ccccc3)n2)cc1	-77*
N/C(=N\OC(=O)c1ccccc1F)c1cccc([N+](=O)[O-])c1	-183*
CCN(CC)C(=O)c1ccc(COc2ccc(Cl)c(C)c2)o1	-119*
CC1=NN(C(N)=S)C(=O)C1N=Nc1ccc(Cl)cc1Cl (stereo not drawn)	-184*
O=C(CSc1nnc2ccccn12)Nc1ccc2c(c1)OCCO2	-122*
COc1ccc2nc(N3CCCC(C(=O)NCCc4ccc(OC)c(OC)c4)C3)sc2c1 (stereo not drawn)	-87*
Cc1cc(C)cc(NC(=O)N2CCc3ccccc3C2)c1	-111*
CN(C(=O)c1ccc2c(c1)OCO2)C1CCCCC1	-82*
C/C(=C\C(=O)c1cccnc1)Nc1ccc(O)cc1	-77*
COc1ccc2c(c1)O[C@@H](c1cccc(C(F)(F)F)c1)[C@H](O)C2=O	62
O=C(NNC(=O)c1cc2ccccc2cc1O)c1cccs1	-193*
O=C(Cc1ccccc1)N/N=C/c1ccc2c(c1)OCO2	-140*
Cc1ccc(OCC(=O)Nc2sc3c(c2C#N)CCC3)cc1	-99*
CCOC(=O)c1cn2nc(Oc3ccccc3)ccc2n1	-149*
CN1CCc2c(sc3nc(SCC(=O)NCc4ccco4)n(-c4ccccc4)c(=O)c23)C1	-84*
Cn1nc(/C=C/c2ccccc2)ccc1=O	-190*
c1cc2c(cc1Nc1nc(-c3ccc4c(c3)OCO4)cs1)OCCO2	-89*
COc1ccc(OC)c2sc(N(CCCN(C)C)C(=O)c3ccc(S(=O)(=O)N4CCc5ccccc5C4)cc3)nc12	100
CNc1nnc(-c2cc3ccccc3oc2=O)s1	-78*
SMILES	aSyn UTR act
C=CCOc1ccc(C(=O)NC2CCCCC2)cc1	-161*
CCOC(=O)c1nn(-c2ccc3ccccc3c2)cc1O	-134*
COc1ccccc1NC(=O)c1ccc2nsnc2c1	-112*
Cc1cc(C)c2c(N)c(C(=O)N/N=C/c3cccnc3)sc2n1	-128*
CCOC(=O)C(CC)(CC)C(=O)/C=C/c1ccc(Br)cc1	-92*
O=C(Nc1ccccc1O)c1cc2cc(Br)ccc2oc1=O	-124*
Cc1cc(C(=O)N/N=C/c2cc(Br)cc(Br)c2OC(=O)c2ccccc2)n[nH]1	89
COCn1c(COc2ccc3ccccc3c2)nc2ccccc21	-92*
O=C(Nc1cccc(-c2ccc(N3CCOCC3)nn2)c1)c1ccccc1	-80*
COc1ccc(Cl)cc1-c1nc(-c2ccc(NC(=O)c3cccs3)cc2)no1	-120*
CCCCc1ccc(NC(=O)OC)cc1	-79*
O=C(Nc1cccnc1)Nc1ccccc1Cl	-72*
Cc1cccc(-c2nnc(SCC(=O)N3CCCC3)o2)c1	-83*
O=C(NC1CCCCC1)C(=O)c1c[nH]c2ccccc12	-115*
COc1ccc(-c2c(C)c3ccc(O)cc3oc2=O)cc1	-97*
CCOc1ccc2nc(SCc3ccc(OC)cc3)sc2c1	-83*
Cc1nc2cc(NC(=O)Nc3ccc(Br)cc3)ccc2o1	-192*
CCOC(=O)C1(Cc2cccc(Cl)c2)CCCN(C(=O)c2ccnn2C)C1 (stereo not drawn)	-85*
O=C(Cc1ccccc1)c1ccc2c(c1)OCCO2	-107*
O=C(Nc1ccc(O)c2c(=O)cc(-c3cccc(Cl)c3)oc12)c1cccc(Cl)c1	61
O=C(Cc1ccccc1)NC(=S)Nc1ccc2oc(-c3ccccc3)nc2c1	-106*
Cc1ccc2c(CC(=O)Nc3sccc3C(N)=O)coc2c1	-183*
CN(C)c1ccc(N=C/C=C2/N(C)c3ccccc3C2(C)C)cc1	-84*
COc1ccc(-c2cn3cccnc3n2)cc1NS(=O)(=O)c1ccccc1	-98*
COc1ccccc1C(=O)Nc1nc2cc3c(cc2s1)OCO3	-122*
SMILES	aSyn UTR act
Oc1ccc(-c2nc3ccccc3s2)cc1	-68*
Nc1nc(SCc2ccccc2)ns1	-89*
O=C(Cc1ccccc1)Nc1cc2c(cc1Cl)OCCCO2	-147*
COc1cccc(-c2nc(CS(=O)(=O)c3ccccc3)no2)c1	-126*
c1csc(-c2nc(N3CCCCC3)no2)c1	-137*
CN(C)c1ccc(C(=O)/C=C/c2ccc(Br)cc2)cc1	-79*
Cn1nc(-c2ccc(N3CCCCC3)c(NC(=O)c3ccco3)c2)c2ccccc2c1=O	67
O=C(Nc1ccc2c(c1)C(=O)OC2)c1ccc(Cl)cc1Cl	-75*
COc1cc(/C=C/[N+](=O)[O-])ccc1OCc1cccc(C(=O)O)c1	97
CN(C)C(CNC(=O)c1ccc2ccccc2c1)c1ccco1 (stereo not drawn)	-62*
O=[N+]([O-])c1ccc2c(c1)nc1n2CCN(c2ccccc2)C1	-125*
Cc1ccc2c(CC(=O)Nc3ccc(N4CCN(C)CC4)cc3C)coc2c1	-68*
Cc1cccc(OCC(=O)Nc2cccc3nsnc23)c1	-82*
